Results taken from publication PMC5540273 (PLoS ONE, 2017).

Assays:
Settings in all cases: concentration: 1 μM, replicates: in singlicate; n = 1
BRSK1 = test system: BRSK1
BRSK2 = test system: BRSK2
BTK = test system: BTK
BUB1 = test system: BUB1
CAMK1B = test system: CAMK1B
CAMK1D = test system: CAMK1D
CAMK1G = test system: CAMK1G
CAMK1 = test system: CAMK1
CAMK2A = test system: CAMK2A
CAMK2B = test system: CAMK2B
CAMK2D = test system: CAMK2D
CAMK2G = test system: CAMK2G
CAMK4 = test system: CAMK4
CAMKK1 = test system: CAMKK1
CAMKK2 = test system: CAMKK2
CASK = test system: CASK
CDC2L1 = test system: T1, CDC2L1
T1 construct: gene CDK11B

CDC2L2 = test system: CDC2L2
CDC2L5 = test system: T2, CDC2L5
T2 construct: gene CDK13

CDK11 = test system: T3, CDK11
T3 construct: gene CDK19
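Further: KINOMEscan kinase panel screen.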

Structure (SMILES)	%Inh (BRSK1) [%]	%Inh (BRSK2) [%]	%Inh (BTK) [%]	%Inh (BUB1) [%]	%Inh (CAMK1B) [%]	%Inh (CAMK1D) [%]	%Inh (CAMK1G) [%]	%Inh (CAMK1) [%]	%Inh (CAMK2A) [%]	%Inh (CAMK2B) [%]	%Inh (CAMK2D) [%]	%Inh (CAMK2G) [%]	%Inh (CAMK4) [%]	%Inh (CAMKK1) [%]	%Inh (CAMKK2) [%]	%Inh (CASK) [%]	%Inh (CDC2L1) [%]	%Inh (CDC2L2) [%]	%Inh (CDC2L5) [%]	%Inh (CDK11) [%]
COc1cc2ncnc(Nc3ccc(OCc4ccccc4Br)c(Cl)c3)c2cc1OC.Cl [GI261590]	0	37	0	66	21	0	0	12	0	0	0	14	0	0	0	0	2	18	0	21
CN1CCC(n2cnc(-c3ccc(F)cc3)c2-c2ccnc(NC3CCNCC3)n2)CC1 [SB-229482]	0	0	10	17	28	0	2	0	0	0	7	0	7	14	26	20	0	8	31	0
CC(C)(C)OC(=O)NC1CCCN(c2cc(-c3ccc4c(N)n[nH]c4c3)nc(N)n2)C1 (stereo not drawn) [GSK2286096]	0	0	0	0	25	21	11	16	0	0	16	18	0	0	32	2	8	0	0	38
Cc1ccc(C)c(NC(=O)NCCNc2ccnc(Nc3ccc(F)cc3)n2)c1 [GSK1379878]	0	0	0	14	28	2	62	5	0	0	18	21	0	0	2	0	0	17	0	6
O=C(Nc1ccccc1)Nc1ccc(Oc2ccc3nccn3n2)cc1	0	0	0	0	0	0	0	0	0	0	0	14	29	0	14	7	0	8	0	0
CSc1ccc(NC2=C(c3ccccc3Cl)C(=O)NC2=O)cc1 [SB-342411]	0	12	0	0	0	22	19	3	18	13	28	36	0	5	25	26	0	0	0	0
Nc1nccc2scc(-c3ccc4c(c3)CCN4C(=O)Cc3cc(F)ccc3F)c12 [GSK2587663]	4	0	0	45	27	21	4	29	0	0	9	23	0	5	9	22	0	6	0	61
COc1ccc(Nc2nccc(N3CCC(NC(=O)c4cccc(NC(C)=O)c4)C3)n2)cc1 (stereo not drawn) [GSK1379732]	0	0	36	54	9	8	0	13	0	0	8	26	3	0	26	13	0	11	0	15
CNc1nccc(-c2c(-c3ccc(F)cc3)ncn2CCCN2CCOCC2)n1 [SB-222516]	0	3	0	0	0	0	0	0	8	16	11	16	27	8	14	1	0	0	22	13
CCc1nc(-c2cccc(N(C)S(=O)(=O)c3ccccc3)c2)c(-c2ccnc(Nc3ccc(N4CCN(C(C)=O)CC4)nc3)n2)s1 [GSK1645895]	0	0	0	0	27	29	16	45	0	0	24	37	0	30	32	5	11	16	0	6
Cl.Cn1ccc(-c2cccc(Nc3ccnc4cc(-c5nccs5)ccc34)c2)n1 [GW525701]	0	38	0	62	3	3	38	0	0	0	26	21	0	25	20	2	0	0	0	3
CCC(CC)(CC)n1cnc2c(N)ncnc21 [SKF-97620]	0	15	0	48	18	4	6	3	0	0	0	0	8	0	0	42	0	0	20	0
O=C(Nc1ccccc1F)NC1CCN(c2ccnc(Nc3ccc(F)cc3)n2)C1 (stereo not drawn) [GSK1379722]	17	0	12	44	0	0	0	0	0	0	0	12	0	0	3	17	0	0	0	19
CCn1c(-c2ccncc2)nc2cnccc21 [SB-735216]	0	0	28	15	45	6	0	0	0	0	0	0	0	0	4	5	9	0	28	18
Clc1ccc(-c2cc(-c3c[nH]nc3-c3ccccn3)ccn2)cc1 [GW681251]	0	0	0	31	0	2	0	0	0	0	0	8	0	0	0	44	0	0	0	0
NC(=O)c1sc(-n2cnc3ccccc32)cc1OCc1ccccc1F [GSK1024306]	5	0	0	20	31	0	0	0	0	0	0	14	0	0	10	49	0	0	0	8
COC(=O)c1c(-c2ccccc2)c2cc(Cl)ccc2c(=O)n1Cc1ccc(S(C)(=O)=O)cc1	0	0	25	0	0	0	9	2	0	0	5	9	0	0	14	0	10	10	29	0
CNc1nccc(-c2c(-c3ccc(F)cc3)ncn2C2CCN(C)CC2)n1 [SB-222903]	0	0	0	75	0	0	0	0	0	0	0	0	7	0	0	11	4	13	0	0
C[C@H]1CC[C@@H](C(=O)Nc2ccccc2)CN1c1cc(-c2ccc3c(N)n[nH]c3c2)nc(N)n1 [GSK2283293]	0	0	0	49	23	17	0	11	0	0	3	16	0	7	15	4	0	13	0	0
CN1c2ccc(-c3ccc(C(=O)NCCO)cc3)cc2-c2[nH]ncc2S1(=O)=O	0	15	6	0	23	45	0	49	67	66	24	21	0	22	37	48	0	0	2	11
Fc1ccc(Nc2nccc(-c3c(-c4ccc(Cl)cc4)nn4ncccc34)n2)cc1F [GW829058]	0	4	75	35	13	32	0	22	16	18	0	2	0	2	5	26	6	11	30	18
O=C(c1ccc(-c2cc(-c3c[nH]nc3-c3ccccn3)ccn2)cc1)N1CCCC1 [GW792479]	0	2	24	20	0	30	0	32	1	5	3	56	0	23	46	21	0	7	15	5
Cc1ccc(NC(=O)c2cccc(C#N)c2)cc1-c1ccc(C(=O)Nc2ccncc2)cc1 [GSK1398463]	15	0	0	27	0	42	67	49	7	6	49	26	0	15	2	7	0	14	0	5
Oc1ccc2ncnc(Nc3ccc(OCc4ccccc4)cc3)c2c1 [GI262866]	2	0	4	18	1	4	0	17	0	0	1	2	0	0	0	8	0	0	0	36
CC(C)N1CCC(n2cnc(-c3ccc(F)cc3)c2-c2ccnc(N)n2)CC1 [SB-223132]	0	0	13	15	0	0	0	0	4	0	1	4	0	21	6	0	5	19	0	10
Cn1ccc2ncnc(Nc3ccc(Oc4cccc(Cl)c4)c(Cl)c3)c21	13	0	0	12	0	11	5	22	9	0	5	8	0	11	9	9	22	5	13	5
Cl.Cl.c1ccc(-c2cc3ccncc3cc2OC2CCNCC2)cc1 [GSK1122999]	17	6	0	0	0	20	29	3	0	0	26	20	43	0	30	16	15	5	0	12
Nc1nc(-c2ccc3c(N)n[nH]c3c2)cc(N2CCC[C@@H](C(=O)Nc3ccccc3)C2)n1.O=C(O)C(F)(F)F.O=C(O)C(F)(F)F [GSK2288359]	0	0	0	0	26	11	0	5	0	0	0	22	0	11	16	5	0	19	0	0
COc1ccc(-c2oc3ncnc(N)c3c2-c2ccc(OC)cc2)cc1 [SB-589132]	12	0	54	64	13	7	0	19	0	0	3	2	13	0	0	0	0	0	0	11
Cc1cc(N2CCC(NS(=O)(=O)c3ccc(F)cc3)CC2)nc(Nc2cccc(C#N)c2)n1.O=C(O)C(F)(F)F [GSK1653537]	7	0	0	0	0	8	0	16	0	0	3	1	0	5	0	0	0	0	0	0
